Laboratory results taken from PubChem BioAssay AID1159580 (chemical genetic matrix, 2015).
Several values for one entry are separate records, joined by “and”; a condition that tells them apart may be missing. Equal entries are not always repeated. The whole screen tested about 5,500 compounds, of which about 2,000 (36%) were called active. Inconclusive results (about 18%) are left out. No stated cut-off is given here; in the data, active means normalized growth mostly below about 0.91 (no sharp cut-off); inconclusive means no clear call, values can overlap the other calls; inactive means mostly above about 0.92. The list shows a part of the results.

Experiment: chemical genetic growth profiling, strain panel (AID 1159580);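 further: tested at 20 µM; growth read once vehicle control cultures reached saturation at 30 °C; 1 = growth at the plate median or of vehicle wells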
Conditions: S. cerevisiae deletion strains, growth OD

Measured: normalized growth

C=CCc1cc(OC)c2c(c1OC)OCO2
inactive: locus YAL013W, strain DEP1, stronger effect = lower value 0.971 | locus YAL021C, strain ccr4, stronger effect = lower value 1 | locus YAL026C, strain drs2, stronger effect = lower value 0.955 | locus YAL030W, strain snc1, stronger effect = lower value 0.95 | locus YBL061C, strain skt5, stronger effect = lower value 0.926 | locus YBR009C, strain hhf1, stronger effect = lower value 0.938 | locus YBR021W, strain FUR4, stronger effect = lower value 0.934 | locus YBR229C, strain ROT2, stronger effect = lower value 0.996 | locus YBR231C, strain swc5, stronger effect = lower value 0.982 | locus YBR279W, strain paf1, stronger effect = lower value 0.966 | locus YCL011C, strain gbp2, stronger effect = lower value 0.937 | locus YCL016C, strain dcc1, stronger effect = lower value 0.937 | locus YCL029C, strain bik1, stronger effect = lower value 0.945 | locus YCL061C, strain MRC1, stronger effect = lower value 0.944 | locus YCL069W, strain vba3, stronger effect = lower value 0.969 | locus YCR088W, strain abp1, stronger effect = lower value 0.954 | locus YDL005C, strain med2, stronger effect = lower value 0.992 | locus YDL035C, strain GPR1, stronger effect = lower value 0.968 | locus YDL074C, strain BRE1, stronger effect = lower value 0.91 | locus YDL101C, strain DUN1, stronger effect = lower value 0.995 | locus YDL134C, strain PPH21, stronger effect = lower value 0.982 | locus YDL185W, strain tfp1, stronger effect = lower value 0.968 | locus YDL192W, strain arf1, stronger effect = lower value 0.956 | locus YDR001C, strain nth1, stronger effect = lower value 0.93 | locus YDR069C, strain doa4, stronger effect = lower value 1.06 | locus YDR137W, strain rgp1, stronger effect = lower value 0.955 | locus YDR150W, strain NUM1, stronger effect = lower value 0.979 | locus YDR162C, strain NBP2, stronger effect = lower value 0.951 | locus YDR297W, strain sur2, stronger effect = lower value 0.94 | locus YDR318W, strain mcm21, stronger effect = lower value 0.947 | locus YDR334W, strain swr1, stronger effect = lower value 1.02 | locus YDR335W, strain msn5, stronger effect = lower value 0.982 | locus YDR388W, stronger effect = lower value 0.947 | locus YDR502C, strain sam2, stronger effect = lower value 0.929 | locus YEL003W, strain gim4, stronger effect = lower value 0.955 | locus YEL037C, strain rad23, stronger effect = lower value 0.987 | locus YEL061C, strain CIN8 (second series), stronger effect = lower value 0.946 | locus YEL061C, strain CIN8, stronger effect = lower value 0.966 | locus YER015W, strain faa2, stronger effect = lower value 0.955 | locus YER016W, strain bim1, stronger effect = lower value 0.938 | locus YER110C, stronger effect = lower value 0.929 | locus YER155C, strain BEM2, stronger effect = lower value 0.96 | locus YER167W, strain BCK2, stronger effect = lower value 0.938 | locus YFR010W, strain ubp6, stronger effect = lower value 1.06 | locus YGL078C, strain dbp3, stronger effect = lower value 0.959 | locus YGL086W, strain mad1, stronger effect = lower value 0.962 | locus YGL173C, strain kem1, stronger effect = lower value 0.909 | locus YGL248W, strain PDE1, stronger effect = lower value 0.983 | locus YGL253W, strain hxk2, stronger effect = lower value 0.945 | locus YGR078C, strain PAC10, stronger effect = lower value 0.903 | locus YGR135W, strain pre9, stronger effect = lower value 0.948 | locus YGR229C, strain SMI1, stronger effect = lower value 0.932 | locus YGR252W, strain gcn5, stronger effect = lower value 0.969 | locus YHR027C, strain rpn1, stronger effect = lower value 0.947 | locus YHR030C, strain SLT2, stronger effect = lower value 0.963 and 0.999 | locus YHR079C, strain IRE1 (second series), stronger effect = lower value 0.932 | locus YHR079C, strain IRE1, stronger effect = lower value 0.995 | locus YHR094C, strain hxt1, stronger effect = lower value 0.935 | locus YHR129C, strain ARP1, stronger effect = lower value 0.955 | locus YHR200W, strain rpn10, stronger effect = lower value 0.969 | locus YIL066C, strain RNR3, stronger effect = lower value 0.979 | locus YIL073C, strain SPO22, stronger effect = lower value 1.07 | locus YIL125W, strain kgd1, stronger effect = lower value 0.934 | locus YIR030C, strain dcg1, stronger effect = lower value 0.933 | locus YJL092W, strain hpr5, stronger effect = lower value 0.922 | locus YJL095W, strain BCK1, stronger effect = lower value 0.868 and 0.994 | locus YJL115W, strain asf1, stronger effect = lower value 0.978 | locus YJL129C, strain trk1, stronger effect = lower value 0.942 | locus YJL134W, strain LCB3, stronger effect = lower value 0.973 | locus YJL154C, strain vps35, stronger effect = lower value 0.989 | locus YJL164C, strain tpk1, stronger effect = lower value 0.939 | locus YJL166W, strain qcr8, stronger effect = lower value 0.934 | locus YJL168C, strain set2, stronger effect = lower value 0.94 | locus YJL187C, strain SWE1 (second series), stronger effect = lower value 0.985 | locus YJL187C, strain SWE1, stronger effect = lower value 0.945 | locus YJR043C, strain POL32, stronger effect = lower value 1.05 | locus YJR066W, strain TOR1, stronger effect = lower value 0.95
active: locus YBR023C, strain chs3, stronger effect = lower value 0.902 | locus YBR171W, strain sec66, stronger effect = lower value 0.874 | locus YDL040C, strain nat1, stronger effect = lower value 0.924 | locus YDR101C, strain arx1, stronger effect = lower value 0.908 | locus YDR159W, strain sac3, stronger effect = lower value 0.797 | locus YDR195W, strain ref2 1.22 [resistant] | locus YDR392W, strain spt3, stronger effect = lower value 0.378 | locus YER111C, strain swi4, stronger effect = lower value 0.898 | locus YER155C, strain BEM2 (second series), stronger effect = lower value 0.462 | locus YGL167C, strain pmr1, stronger effect = lower value 0.908 | locus YGL227W, strain vid30, stronger effect = lower value 0.882 | locus YGL240W, strain doc1, stronger effect = lower value 0.839 | locus YHR013C, strain ard1, stronger effect = lower value 1.32 [resistant] | locus YHR142W, strain chs7, stronger effect = lower value 0.723 | locus YJL095W, strain BCK1 (second series), stronger effect = lower value 0.879
